This is a sample that favours compounds with a hit; in the whole collection about 4.6% have one here.
TIM10 inh = TIM10 yeast growth inhibition. inhibition, % at 10 µM. AID 463195. hit rate 1.4% among 330,000. S. cerevisiae TIM10 strain growth, BacTiter-Glo luminescence, 24 h;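 active = inhibition of 40% or more at the single tested concentration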;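 note: wild-type TIM10 isogenic control strain grown at permissive 25 °C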
tim10-1 inh = tim10-1 yeast growth inhibition | S. cerevisiae tim10-1 ts strain growth, BacTiter-Glo, 24 h | inhibition, % at 20 µM | hit rate 2.2% among 330,000;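 active = inhibition of at least 40%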;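 note: mutant grown at 25 °C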
V-ATPase pHluor = alters yeast V-ATPase proton transport | response, % at 10 µM | S. cerevisiae, pHLuorin cytosolic pH fluorescence | AID 504577 | hit rate 0.37% among 350,000; in the data active = response mostly above about 7.3%, no sharp cut-off; inactive = mostly below about 5.4%; note: actives read high
SKKanGAS inh = SKKanGAS growth inhibition. S. pyogenes SKKanGAS, kanamycin growth, BacTiter-Glo, 6 h. inhibition, % at 7.5 µM. hit rate 1.3% among 300,000;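 active = mean replicate score, as percent of positive control median, at least 50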;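 note: strain carries kanamycin resistance gene driven by streptokinase promoter and grows in 40 µg/ml kanamycin; loss of luminescence reflects streptokinase promoter inhibition or plain growth inhibition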
tim23-1 inh = tim23-1 yeast growth inhibition; S. cerevisiae tim23-1 growth, BacTiter-Glo luminescence, 24 h; inhibition, % at 20 µM; hit rate 1.3% among 330,000;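 active = growth inhibition of the mutant yeast at or above 50%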;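 note: temperature-sensitive mutant grown at 25 °C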
PfHsp90 yeast 2 = growth inhibition of yeast expressing Plasmodium Hsp90; S. cerevisiae expressing PfHsp90, BacTiter-Glo ATP, 48 h; yeast lacking PDR1 and PDR3 efflux regulators; inhibition, % at 9.4 µM; hit rate 0.32% among 310,000; AID 504621;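 active = every replicate shows inhibition above about 80%, whatever the replicate mean, limit read from the data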
tim10-1 conf = confirmation of tim10-1 mutant yeast growth inhibitors. shares compounds with tim10-1 inh. S. cerevisiae tim10-1 ts strain growth, BacTiter-Glo, 24 h. inhibition, % at 20 µM. hit rate 56% among 7,400;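 active = inhibition of yeast growth at or above a set limit in either of two repeat tests at 20 µM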;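 note: tim10-1 mutant grown at permissive 25 °C to find synthetic lethal compounds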
TIM10 conf = TIM10 yeast growth inhibition, confirmed. S. cerevisiae tim10 strain growth, BacTiter-Glo luminescence, 24 h. inhibition, % at 10 µM. hit rate 63% among 4,600. shares compounds with TIM10 inh;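 active = inhibition of yeast growth at or above a set limit in either of two replicates at 10 µM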; note: this counterscreen used the strain with wild-type TIM10
Large screens that a line does not name were inactive (follow-up assays come after a bar, where shown); ! = repeats disagree.

COCCNC(=O)CN1C(=O)C(C)N=C(c2ccccc2)c2cc(Cl)ccc21 (stereo unspecified)	tim10-1 inh 41 | tim10-1 conf inactive
O=C(COc1ccc2ccccc2c1)N1CCN(Cc2c[nH]c3ccccc23)CC1	tim10-1 inh 50 | tim10-1 conf inactive
CN(C)P(=O)(N(C)C)N1CC1	none (no result: TIM10 inh, tim10-1 inh, SKKanGAS inh, tim23-1 inh)
Cc1c(CCN)ccc2c1[nH]c1ccccc12	tim10-1 inh 41 | tim10-1 conf inactive
COc1ccc(OC)c(N2C(=O)NC(=O)/C(=C/c3ccc([N+](=O)[O-])s3)C2=O)c1	TIM10 inh 89, tim10-1 inh 72, V-ATPase pHluor 125, PfHsp90 yeast 2 105 | tim10-1 conf 70 | TIM10 conf 35
O=C1/C(=C/c2cc([N+](=O)[O-])ccc2Cl)N2CCC1CC2	tim10-1 inh 48 | tim10-1 conf 35
Cc1oc2ccc(OC(=O)N(C)C)cc2c1C(=O)OC(C)C	tim10-1 inh 42 | tim10-1 conf inactive
COc1ccc(NP(=O)(Oc2ccccc2OC)Oc2ccccc2OC)cc1	tim10-1 inh 41 | tim10-1 conf inactive
Oc1ccc(C2NCc3ccccc3-n3cccc32)cc1Cl (stereo unspecified)	tim10-1 inh 44! | tim10-1 conf 34
CN(C)c1ccc(C(=O)c2ccc(N(C)C)cc2)cc1	TIM10 inh 48, tim10-1 inh 40 | tim10-1 conf inactive | TIM10 conf inactive
CCN(CC)S(=O)(=O)c1cc(NC(=O)C(C)N2CC=C(c3ccccc3)CC2)ccc1C (stereo unspecified)	tim10-1 inh 40 | tim10-1 conf inactive
Cc1c(C(=O)Nc2ccccc2)cc(-c2ccccc2)n1CCCN1CCOCC1	none (no result: PfHsp90 yeast 2)
Nc1c(C(=O)NC2CCCC2)c2nc3ccccc3nc2n1CC1CCCO1 (stereo unspecified)	tim10-1 inh 56 | tim10-1 conf inactive
COC(=O)C(O)(c1ccc(NC(=S)NC(=O)c2ccccc2)cc1)C(F)(F)F (stereo unspecified)	TIM10 inh 46, tim10-1 inh 41 (no result: PfHsp90 yeast 2) | tim10-1 conf inactive | TIM10 conf 33
O=C(COC(=O)Cc1ccccc1)Nc1ccc(SC(F)F)cc1	tim10-1 inh 43 (no result: SKKanGAS inh) | tim10-1 conf inactive
COCCCn1c(-c2ccc(OC)cc2)cc(C(=O)NC2CCCCCCC2)c1C	TIM10 inh 41, tim10-1 inh 54 | tim10-1 conf 42 | TIM10 conf inactive
Fc1ccc2c(c1)nnn2C1CCN(Cc2nnnn2CCc2ccccc2)CC1	tim10-1 inh 40 (no result: PfHsp90 yeast 2) | tim10-1 conf inactive
O=C(CN1CCOCC1)Nc1ccc(Br)cc1C(=O)c1ccccc1	tim10-1 inh 40 | tim10-1 conf inactive
CCOC(=O)c1cnc(SCc2ccc(Cl)c(Cl)c2)nc1N1CC1	none (no result: TIM10 inh, tim10-1 inh, SKKanGAS inh, tim23-1 inh, PfHsp90 yeast 2)
Cc1ccccc1-[n+]1c(-c2ccccc2)cc(-c2ccccc2)cc1-c1ccccc1	tim10-1 inh 42 | tim10-1 conf inactive
CN1CC=C(/C=C/c2ccc(-c3ccccc3)cc2)CC1	none (no result: V-ATPase pHluor, PfHsp90 yeast 2)
c1ccc(CCn2nnnc2CN2CCC(n3nnc4ccccc43)CC2)cc1	none
COCCNC(=O)c1c(N)n(CCC(C)C)c2nc3ccccc3nc12	TIM10 inh 42, tim10-1 inh 48 | tim10-1 conf inactive | TIM10 conf inactive
CC(C)(O)C(=O)Nc1ccc([N+](=O)[O-])c(C(F)(F)F)c1	none (no result: SKKanGAS inh)
CC(CC(C)(C)N1CC1)=NNC(=O)Nc1cccc2ccccc12	none (no result: TIM10 inh, tim10-1 inh, SKKanGAS inh, tim23-1 inh)
Cc1nn(CCC#N)c2c1P(=S)(N1CCCC1)OC(c1ccc(F)cc1)=N2 (stereo unspecified)	tim10-1 inh 43 | tim10-1 conf 33
CC(CN(C)C1CCN(C)CC1)c1ccccc1 (stereo unspecified)	none
Cc1cc(N2CCCC2)ccc1C=C(C#N)C#N	none
CCN(CCCl)c1cc(CN(C)C)cc(NC(=O)c2ccc(C(=O)Nc3cc(CN(C)C)cc(N(CC)CCCl)c3)cc2)c1	none (no result: TIM10 inh, tim10-1 inh, SKKanGAS inh, tim23-1 inh)
CC(C)CNC(=O)c1c(N)n(Cc2ccc3c(c2)OCO3)c2nc3ccccc3nc12	tim10-1 inh 43 | tim10-1 conf inactive
CCOC(=O)C1(CCc2ccccc2)CCN(Cc2cccc3c2OCO3)CC1	tim10-1 inh 40 | tim10-1 conf inactive
Cc1nc2cc(-c3ccccc3)nn2c(C)c1CCC(=O)N1CCC2(CC1)OCCO2	none (no result: PfHsp90 yeast 2)
O=[N+]([O-])c1cccc(NP(=O)(N2CC2)N2CC2)c1	none (no result: TIM10 inh, tim10-1 inh, SKKanGAS inh, tim23-1 inh)
O=C1/C(=C/c2cccc([N+](=O)[O-])c2)N2CCC1CC2	none
Clc1ccc(N2CC2c2ccncc2)cc1 (stereo unspecified)	none
Cc1nc2c(-c3ccc(F)cc3)c(C)nn2c(C)c1CCC(=O)N1CCC2(CC1)OCCO2	tim10-1 inh 40 (no result: PfHsp90 yeast 2) | tim10-1 conf inactive
COC(=O)C1=C(c2ccc(-c3ccccc3)c(F)c2)C[C@@H]2CC[C@H]1N2C(=O)N1CCOCC1	none (no result: SKKanGAS inh)
COc1cc2c(cc1OC)CN(c1ccc([N+](=O)[O-])c(C(F)(F)F)c1)CC2	TIM10 inh 54, tim10-1 inh 60 | tim10-1 conf 55 | TIM10 conf inactive
Cc1cccc(-c2nc3ccc(C(=O)N4CCC5(CC4)OCCO5)cc3nc2-c2cccc(C)c2)c1	tim10-1 inh 40 | tim10-1 conf inactive
NCCc1c(Cc2ccccc2)[nH]c2ccccc12	none (no result: PfHsp90 yeast 2)
O=[N+]([O-])c1ccc(Cl)c([N+](=O)[O-])c1	tim10-1 inh 45 (no result: SKKanGAS inh) | tim10-1 conf 39
CCCNC(=O)N1[C@H]2CC[C@@H]1C(C(=O)OC)=C(c1ccc(OC)c(OC)c1)C2	none (no result: SKKanGAS inh, PfHsp90 yeast 2)
COc1cc2c(cc1OC)C1[C@H]3C(=CC[C@H]1OC2O)CCN3C (stereo partly specified)	none (no result: SKKanGAS inh)
CN1C(=O)C(Cc2nc3ccccc3c(=O)n2-c2ccccc2)c2ccccc21 (stereo unspecified)	TIM10 inh 52, tim10-1 inh 43 | tim10-1 conf 37 | TIM10 conf 39
CCOC(=O)C(O)(c1ccc(N(C)C(=O)c2ccc(Cl)c(Cl)c2)cc1)C(F)(F)F (stereo unspecified)	none
CCOC(=O)C1(CCc2ccccc2)CCN(Cc2cccc3cnccc23)CC1	none
Cc1ncoc1C(=O)NCC1=C(c2ccc3ccccc3c2)C[C@@H]2CC[C@H]1N2Cc1ccco1	none (no result: TIM10 inh, tim10-1 inh, SKKanGAS inh, tim23-1 inh, PfHsp90 yeast 2)
C=C1C(=O)OC2CC(C)C3C=CC(=O)C3(C)C(O)C12 (stereo unspecified)	none (no result: TIM10 inh, tim10-1 inh, SKKanGAS inh, tim23-1 inh)

High-throughput results from PubChem.
